From PubChem BioAssay (NCATS)
Where “and” joins values, the source holds several entries; their conditions need not be identical. Equal values may be shown once. Results filed as inconclusive are left out. Calls of active or inactive are those of the source. Unless noted, calls come from the whole dose curve; as a rule, active = well fitted curve in the direction sought with a large enough effect; inconclusive = small, poorly fitted or top-dose-only effect, or another doubt; inactive = no such curve, though single readings can be large; an effect the other way counts as inactive or inconclusive.

Experiments:
[1] = AP1 Signaling Pathway (AID 357; active = well fitted curve in either direction with a large enough effect, not every such curve was filed as active; note: % is set by controls: 0 for no effect and ±100 for the full control effect)
Summary of the method: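 ME-180 cells with beta-lactamase reporter under AP-1 response element, stimulated with EC50 EGF; compounds tested in titration series, 5 h at 37 °C. CCF4 substrate added 2.5 h at room temperature; 460/530 nm emission ratio gave %activity and AC50.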

[2] = NFAT Signaling Pathway (AID 444; active = well fitted curve in either direction with a large enough effect, not every such curve was filed as active;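 note: carbachol stimulus at about its EC50 of 1 µM final; % is set by controls: 0 for no effect and ±100 for the full control effect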); details: Jurkat NFAT-bla M1, carbachol, beta-lactamase ratio, 5 h; at 17.2 µM (top of the series) unless noted
Summary of the method: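 Jurkat cells with NFAT-driven β-lactamase reporter and co-expressed M1 receptor, stimulated with carbachol (final 1 uM, ~EC50), compound titration, 5 h at 37 °C. CCF4 loaded 1 h at RT; 460/530 nm ratio gave %activity and AC50.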

[3] = Stat Signaling Pathway (AID 446; active = well fitted curve in either direction with a large enough effect, not every such curve was filed as active;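 note: ME-180 cervical cancer cells given 40 pM IL-6 alongside compound; SIE-controlled beta-lactamase reporter measured as 460/530 nm FRET emission ratio; % is set by controls: 0 for no effect and ±100 for the full control effect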)
Summary of the method: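 FRET read-out (405 nm excitation, 460/530 nm emission) of a beta-lactamase reporter under a STAT-inducible element in ME-180 cervical carcinoma cells. Cells with compound receive 40 pM IL-6 for 5 h. Values are normalised to AC90 stimulation and AC90 JAK-inhibitor controls.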

[4] = target: Glucocorticoid receptor (Homo sapiens) (UniProt P04150); experiment: GR-GFP Redistribution (AID 450;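 active = compounds whose dose series gives a full or clear partial fitted curve of increased nuclear translocation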; note: potency is the fitted concentration of half-maximal effect); details: U2OS GR-GFP nuclear translocation, laser cytometry, 2 h
Glucocorticoid receptor (Homo sapiens), sequence (P04150 whole entry, looked up, the tested form may be a part): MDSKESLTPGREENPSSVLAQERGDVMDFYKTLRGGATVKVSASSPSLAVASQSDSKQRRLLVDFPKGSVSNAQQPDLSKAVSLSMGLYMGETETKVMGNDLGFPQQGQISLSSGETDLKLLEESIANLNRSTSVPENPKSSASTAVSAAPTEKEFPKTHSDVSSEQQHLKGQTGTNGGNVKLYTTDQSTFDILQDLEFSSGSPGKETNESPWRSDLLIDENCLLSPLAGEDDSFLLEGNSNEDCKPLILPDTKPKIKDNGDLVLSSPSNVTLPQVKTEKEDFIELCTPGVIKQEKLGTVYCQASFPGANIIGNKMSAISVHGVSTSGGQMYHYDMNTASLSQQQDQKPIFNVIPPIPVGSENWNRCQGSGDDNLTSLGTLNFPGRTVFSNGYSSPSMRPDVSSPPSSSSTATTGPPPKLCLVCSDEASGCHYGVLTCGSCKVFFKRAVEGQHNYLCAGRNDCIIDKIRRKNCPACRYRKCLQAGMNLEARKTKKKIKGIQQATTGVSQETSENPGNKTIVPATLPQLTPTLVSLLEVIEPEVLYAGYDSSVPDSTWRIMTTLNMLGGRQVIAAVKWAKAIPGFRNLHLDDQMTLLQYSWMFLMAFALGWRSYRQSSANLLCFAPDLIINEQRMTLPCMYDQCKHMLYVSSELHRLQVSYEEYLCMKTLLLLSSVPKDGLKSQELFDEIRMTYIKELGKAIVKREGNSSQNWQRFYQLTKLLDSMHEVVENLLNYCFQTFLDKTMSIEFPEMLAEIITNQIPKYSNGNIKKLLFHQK

[5] = target: Glucocorticoid receptor (Homo sapiens) (UniProt P04150); experiment: GR-EFC Redistribution (AID 451; calls by dose curve; note: potency is the fitted concentration of half-maximal effect); details: CHO-K1 GR-EFC translocation, beta-gal luminescence, 2 h
Summary of the method: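 CHO-K1 cells expressing nuclear EA and GR-ED fragments of b-gal; compounds titrated up to 46 uM final, 2 h at 37 C. GR nuclear translocation read as complemented b-gal luminescence after 1 h RT detection.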

[6] = target: Mitogen-activated protein kinase 10 (Mus musculus) (UniProt Q61831); experiment: JNK3 AlphaScreen Assay (AID 530; active = well fitted curve in either direction with a large enough effect, not every such curve was filed as active;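 note: kinase came from lysate of stimulated human HepG2 cells; signal reports phosphorylation of biotinylated GST-cJun 1-79 at Ser73 with 10 µM ATP; % is set by controls: 0 for no effect and ±100 for the full control effect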)
Summary of the method: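 Activity was read by AlphaScreen after JNK3-containing HepG2 lysate (cytokine pre-activated) phosphorylated biotinylated GST-cJun with 10 uM ATP at room temperature. Phospho-Ser73 cJun antibody with Protein-A acceptor beads provided detection.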

[7] = target: 3',5'-cyclic-AMP phosphodiesterase 4B (Homo sapiens) (UniProt Q07343); experiment: qHTS Assay for Inhibitors of PDE-IV (AID 607; active = well fitted activation curve with a large enough effect in the main read-out, with a control signal flat, not every such curve was filed as active; note: % of control where 0% means no effect)
3',5'-cyclic-AMP phosphodiesterase 4B (Homo sapiens), sequence (Q07343 whole entry, looked up): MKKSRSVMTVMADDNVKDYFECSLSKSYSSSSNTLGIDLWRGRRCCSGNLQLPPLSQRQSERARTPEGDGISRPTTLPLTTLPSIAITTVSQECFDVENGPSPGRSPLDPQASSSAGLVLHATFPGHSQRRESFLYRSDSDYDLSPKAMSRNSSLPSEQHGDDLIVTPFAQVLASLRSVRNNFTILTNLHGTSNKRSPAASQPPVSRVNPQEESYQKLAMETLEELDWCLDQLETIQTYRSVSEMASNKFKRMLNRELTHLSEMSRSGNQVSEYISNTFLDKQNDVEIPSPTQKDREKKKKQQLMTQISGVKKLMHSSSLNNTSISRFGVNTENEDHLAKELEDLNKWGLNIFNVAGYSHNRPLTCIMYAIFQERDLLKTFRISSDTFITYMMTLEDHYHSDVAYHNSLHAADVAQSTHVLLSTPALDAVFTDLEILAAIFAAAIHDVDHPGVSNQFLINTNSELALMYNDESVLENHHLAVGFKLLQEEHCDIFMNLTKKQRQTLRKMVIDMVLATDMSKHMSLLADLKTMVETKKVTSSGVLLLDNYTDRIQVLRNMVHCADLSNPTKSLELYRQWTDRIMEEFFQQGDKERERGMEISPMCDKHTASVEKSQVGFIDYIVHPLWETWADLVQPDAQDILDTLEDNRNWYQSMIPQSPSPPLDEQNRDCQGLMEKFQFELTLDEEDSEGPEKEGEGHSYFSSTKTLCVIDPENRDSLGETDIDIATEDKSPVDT
Summary of the method: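 Cell-based read-out of cAMP via a modified cyclic nucleotide-gated channel and membrane potential dye (535/590 nm) in HEK293 cells expressing PDE4 endogenously. Compounds tested up to 22.9 uM final; 100 uM RO 20-1724 reference.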

[8] = qHTS Assay for Lipid Storage Modulators (AID 1519; calls by dose curve); details: Drosophila S3 cells, BODIPY lipid droplet/cell ratio, laser cytometry, cells loaded with oleic acid
Summary of the method: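 Cells seeded at 5,000 per well were treated with compounds over a concentration series and loaded with oleic acid (400 uM, as added). Lipid droplet fluorescence (488 nm excitation, 500-530 nm channel) was read by laser-scanning cytometry and normalized to 20 uM Triacsin C.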

[9] = target: Luciferin 4-monooxygenase (Photinus pyralis) (UniProt P08659); experiment: Biochemical firefly luciferase enzyme assay for NPC (AID 624030);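 note: purified P. pyralis luciferase at 10 nM with luciferin and ATP substrate; 0% = DMSO and -100% = full luciferase inhibition by PTC124 control; nearly all actives have a fitted effect of over 70% in size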
Luciferin 4-monooxygenase (Photinus pyralis), sequence (P08659 whole entry, looked up): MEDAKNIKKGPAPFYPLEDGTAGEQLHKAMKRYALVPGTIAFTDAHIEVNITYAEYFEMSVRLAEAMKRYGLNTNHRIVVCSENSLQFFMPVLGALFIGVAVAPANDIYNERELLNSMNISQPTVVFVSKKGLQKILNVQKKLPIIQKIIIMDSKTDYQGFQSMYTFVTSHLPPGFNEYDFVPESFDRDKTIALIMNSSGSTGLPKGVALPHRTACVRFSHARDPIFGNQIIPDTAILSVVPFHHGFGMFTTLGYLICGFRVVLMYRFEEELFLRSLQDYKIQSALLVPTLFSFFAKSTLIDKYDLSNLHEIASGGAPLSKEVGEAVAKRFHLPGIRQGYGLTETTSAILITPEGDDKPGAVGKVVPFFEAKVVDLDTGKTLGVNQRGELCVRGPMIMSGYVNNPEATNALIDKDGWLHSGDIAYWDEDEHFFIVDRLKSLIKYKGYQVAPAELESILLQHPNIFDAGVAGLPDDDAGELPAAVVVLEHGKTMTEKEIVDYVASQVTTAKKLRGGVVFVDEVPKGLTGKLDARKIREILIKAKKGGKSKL
Summary of the method: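 Purified P. pyralis luciferase at 10 nM in 50 mM Tris Acetate (final), luminescence read within 5 minutes of enzyme addition to compounds. Activity normalised to PTC124 versus DMSO; concentration-response curves classed by r2, magnitude and activity.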

[10] = target: Ubiquitin carboxyl-terminal hydrolase 1 (Homo sapiens) (UniProt O94782); experiment: Inhibitors of USP1/UAF1: Pilot qHTS (AID 504865);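 note: rhodamine fluorescence freed from ubiquitin-rhodamine substrate followed over time; top concentration of the series differs between compounds; % is set by controls: 0 for no effect and ±100 for the full control effect; nearly all actives have a fitted effect of over 35% in size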
Ubiquitin carboxyl-terminal hydrolase 1 (Homo sapiens), sequence (O94782 whole entry, looked up): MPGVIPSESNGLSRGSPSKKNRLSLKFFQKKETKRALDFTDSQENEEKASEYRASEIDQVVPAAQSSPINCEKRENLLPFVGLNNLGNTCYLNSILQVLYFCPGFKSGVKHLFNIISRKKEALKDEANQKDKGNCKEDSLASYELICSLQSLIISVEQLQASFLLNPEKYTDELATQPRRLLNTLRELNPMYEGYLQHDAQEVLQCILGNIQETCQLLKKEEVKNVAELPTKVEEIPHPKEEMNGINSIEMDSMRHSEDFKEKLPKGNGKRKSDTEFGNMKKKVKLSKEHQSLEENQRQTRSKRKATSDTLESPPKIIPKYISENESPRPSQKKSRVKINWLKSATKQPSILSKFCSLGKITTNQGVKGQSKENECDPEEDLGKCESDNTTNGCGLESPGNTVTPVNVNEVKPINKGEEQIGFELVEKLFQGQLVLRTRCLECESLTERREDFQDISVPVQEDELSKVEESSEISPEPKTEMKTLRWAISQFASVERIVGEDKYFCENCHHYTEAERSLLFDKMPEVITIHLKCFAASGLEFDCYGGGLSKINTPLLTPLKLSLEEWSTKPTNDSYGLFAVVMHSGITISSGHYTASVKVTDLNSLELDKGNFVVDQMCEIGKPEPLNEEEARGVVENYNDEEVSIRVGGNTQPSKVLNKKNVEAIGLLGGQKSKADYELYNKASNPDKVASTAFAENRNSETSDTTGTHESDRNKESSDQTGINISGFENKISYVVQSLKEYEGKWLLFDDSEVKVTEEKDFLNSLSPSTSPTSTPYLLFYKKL
Summary of the method: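 Deubiquitinase activity followed as kinetic rhodamine fluorescence release from 150 nM Ub-Rho. 1 nM USP1/UAF1 with compound, after 15 min room-temperature preincubation, in HEPES pH 7.8 buffer containing TCEP, EDTA, BSA and Tween-20.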

[11] = target: ATP-dependent 6-phosphofructokinase (Trypanosoma brucei brucei) (UniProt O15648); experiment: qHTS Assay to Find Inhibitors of T. brucei phosphofructokinase: hit validation (AID 492961); note: % is set by controls: 0 for no effect and ±100 for the full control effect
ATP-dependent 6-phosphofructokinase (Trypanosoma brucei brucei), sequence (O15648 whole entry, looked up): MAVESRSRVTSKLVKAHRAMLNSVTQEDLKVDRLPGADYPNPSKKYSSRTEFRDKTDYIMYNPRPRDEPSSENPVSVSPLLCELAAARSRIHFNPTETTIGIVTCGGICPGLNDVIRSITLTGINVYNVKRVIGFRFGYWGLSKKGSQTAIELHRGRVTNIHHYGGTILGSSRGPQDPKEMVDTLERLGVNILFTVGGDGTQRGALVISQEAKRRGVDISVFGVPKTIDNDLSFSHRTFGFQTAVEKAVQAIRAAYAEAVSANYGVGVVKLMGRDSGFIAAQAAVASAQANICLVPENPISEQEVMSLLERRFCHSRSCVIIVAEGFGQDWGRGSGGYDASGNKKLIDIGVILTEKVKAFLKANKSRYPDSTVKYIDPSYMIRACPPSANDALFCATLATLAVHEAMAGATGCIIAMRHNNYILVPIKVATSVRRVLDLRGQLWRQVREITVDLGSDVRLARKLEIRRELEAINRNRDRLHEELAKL
Summary of the method: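 Luminescence from ADP-Glo reports ADP generated as T. brucei PFK (1.25 nM) phosphorylates 0.5 mM fructose-6-phosphate using 0.1 mM ATP. Reactions ran 45 min at room temperature, pH 8.0.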

[12] = S16 Schwann cell PMP22 intronic element firefly luciferase assay (AID 624032);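 note: plate controls were DMSO for no effect and PTC124 positive control mean for full effect; nearly all actives have a fitted effect of over 30% in size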
Summary of the method: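 Rat S16 Schwann cells stably carrying firefly luciferase driven by a PMP22 intronic element, in 10% FBS, treated 24 h at 37 C. ONE-Glo luminescence normalized to PTC124 control and DMSO (0%); curves classed by r2, magnitude and activity.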

[13] = qHTS profiling for inhibitors of Plasmodium falciparum proliferation (AID 504749);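 note: 0% = DMSO vehicle and full inhibition = artemisinin control; nearly all actives have a fitted effect of over 60% in size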; details: P. falciparum in erythrocytes, SYBR Green DNA, 72 h
Summary of the method: (§1)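 Each compound contacts P. falciparum-infected red blood cells for 72 h at 37 C; lysis buffer (Tris, EDTA, saponin, Triton X, SYBR Green I) is added and fluorescence measured next morning; values normalized to controls.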

C2A = experiment: as above; details: P. falciparum in erythrocytes, SYBR Green DNA, 72 h; series mostly up to 12.8 µM
Summary of the method: as §1

CP238 = experiment: as above; details: P. falciparum in erythrocytes, SYBR Green DNA, 72 h; series mostly up to 12.8 µM
Summary of the method: as §1

CP250 = experiment: as above; details: P. falciparum in erythrocytes, SYBR Green DNA, 72 h; series mostly up to 12.8 µM
Summary of the method: as §1

CP252 = experiment: as above; details: P. falciparum in erythrocytes, SYBR Green DNA, 72 h; series mostly up to 12.8 µM
Summary of the method: as §1

HB3 = experiment: as above; details: P. falciparum in erythrocytes, SYBR Green DNA, 72 h; series mostly up to 12.8 µM
Summary of the method: as §1

SC27B = experiment: as above; details: P. falciparum in erythrocytes, SYBR Green DNA, 72 h; series mostly up to 12.8 µM
Summary of the method: as §1

AS120 = experiment: as above; details: P. falciparum in erythrocytes, SYBR Green DNA, 72 h; series mostly up to 12.8 µM
Summary of the method: as §1

[14] = measured here: cell count channel max response
[15] = measured here: lipid channel max response

CN1CCCN=C1/C=C\c1cccs1
inactive: outcome [1] | activity change, negative = inhibition [2] -25.3% | outcome [3] | Potency [4] > 20.6 µM | Potency [5] > 20.6 µM | Potency [6] | outcome [7] | activity change, negative = inhibition ([8]; at 25.7 µM (top of the series)) 0.765% | Potency [9]
-6.06%: max response [8, 15]
-6.05%: max response [8, 14]

CC1(C)S[C@@H]2[C@H](NC(=O)COc3ccccc3)C(=O)N2[C@H]1C(=O)O (tested in a mixture with another compound)
inactive: outcome [1] | activity change, negative = inhibition [2] -7.06% | outcome [3] | Potency [5] > 20.6 µM | Potency [6] | outcome [7] | activity change, negative = inhibition ([8]; at 25.7 µM (top of the series)) 1.44% | Potency [10]
-7.74%: max response [8, 15]
-7.85%: max response [8, 14]

COc1cc(C2Oc3cc(C4Oc5cc(O)cc(O)c5C(=O)C4O)ccc3OC2CO)ccc1O (stereo not given)
inactive: outcome [1] | activity change, negative = inhibition [2] 22.6% | outcome [3] | Potency [4] > 20.6 µM | activity change, negative = inhibition ([8]; at 57.5 µM (top of the series)) 18.7%
5.37%: max response [8, 14]
24.8%: max response [8, 15]

CC[C@H](CC[C@H](C)[C@@H]1CC[C@@H]2[C@H]3CC=C4C[C@@H](O)CC[C@]4(C)[C@H]3CC[C@]21C)C(C)C
inactive: outcome [1] | activity change, negative = inhibition [2] -3.85% | outcome [3] | Potency [4] > 20.6 µM | Potency [5] > 20.6 µM | Potency [6] | outcome [7] | activity change, negative = inhibition ([8]; at 25.7 µM (top of the series)) 2.08% | Potency [10]
-14.7%: max response [8, 15]
-14.8%: max response [8, 14]

O[C@@](CCN1CCCC1)(c1ccccc1)C1CCCCC1
-8.38%: max response [8, 14]
-9.51%: max response [8, 15]
inactive: outcome [1] | outcome [3] | Potency [5] > 20.6 µM | Potency [6] | activity change, negative = inhibition ([8]; at 25.7 µM (top of the series)) -0.986% | outcome [11] | Potency [10] | Potency [9] | Potency [12] | activity, negative = inhibition ([13]; at 12.8 µM (top of the series), parasite line A) -9.23% | Potency (C2A) | Potency (CP238) | Potency (CP250) | Potency (CP252) | Potency (HB3) | Potency (SC27B)
active: activity change, negative = inhibition [2] -61.1%

Cc1ccc2c(c1)c1c3n2CCN[C@H]3CCC1
inactive: outcome [1] | activity change, negative = inhibition [2] -11.2% | outcome [3] | Potency [5] > 20.6 µM and > 46 µM | Potency [6] | outcome [7] | activity change, negative = inhibition ([8]; at 25.7 µM (top of the series)) -2.69% | outcome [11] | Potency [10] | Potency [9] | Potency [12] | activity, negative = inhibition ([13]; at 28.7 µM (top of the series), parasite line A) -1.32% | activity, negative = inhibition ([13]; at 28.7 µM (top of the series), parasite line B) 1.18% | Potency (AS120) | Potency (C2A) | Potency (CP238) | Potency (CP250) | Potency (CP252) | Potency (HB3) | Potency (SC27B)
-5.65%: max response [8, 14]
-6.69%: max response [8, 15]
